Screens from PubChem.
Shown are actives, neighbours in structure and some others; about 7.5% of the full set was active somewhere.
Rab9 promoter act – activates the Rab9 promoter; Huh7 Rab9 promoter-luciferase reporter, luminescence, 24 h; Potency, µM (series often up to 9.22 µM), for inactives: at the highest dose activation, negative = inhibition, usual class: activators; hit rate 2.8% among 320,000; AID 485297; further: % of control where 0% means no effect; nearly all actives have a fitted effect of over 60% in size
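Luciferase signal after 10 min detection reagent at ambient indicates Rab9 promoter upregulation; stably transfected Huh7 cells were treated 24 h with compound in DMSO at 37 °C, 5% CO2.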
FLuc modulator – inhibits or activates purified firefly luciferase, miR-21 counter-screen. P08659. purified FLuc, Km substrates, luminescence inhibition. Potency, µM (series often up to 57.5 µM), inactives show top-dose activity change, negative = inhibition, actives largely listed as inhibitors. hit rate 6.9% among 360,000. AID 588342;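 further: plate controls were vehicle for no effect and reference inhibitor for full effect; nearly all actives have a fitted effect of over 55% in size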
Target sequence (P08659 whole entry, looked up): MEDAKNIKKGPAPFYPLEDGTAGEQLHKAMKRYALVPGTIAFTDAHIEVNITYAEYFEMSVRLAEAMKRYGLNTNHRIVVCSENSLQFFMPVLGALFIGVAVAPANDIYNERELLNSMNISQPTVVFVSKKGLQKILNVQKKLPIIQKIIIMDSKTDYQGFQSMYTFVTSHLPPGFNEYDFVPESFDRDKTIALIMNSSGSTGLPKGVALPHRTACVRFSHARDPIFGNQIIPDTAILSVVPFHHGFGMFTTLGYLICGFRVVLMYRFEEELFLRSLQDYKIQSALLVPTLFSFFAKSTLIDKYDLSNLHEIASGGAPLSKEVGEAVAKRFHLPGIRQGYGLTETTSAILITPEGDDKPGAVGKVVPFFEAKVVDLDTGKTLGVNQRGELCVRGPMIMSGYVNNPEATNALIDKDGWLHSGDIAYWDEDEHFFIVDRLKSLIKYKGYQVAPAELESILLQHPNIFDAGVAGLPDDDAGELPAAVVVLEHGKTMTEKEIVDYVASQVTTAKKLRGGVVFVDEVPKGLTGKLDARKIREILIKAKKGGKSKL
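Biochemical qHTS of compounds, final roughly 60 µM downward over six points, against 10 nM purified firefly luciferase using Km concentrations of substrates (10 uM D-luciferin, 10 uM ATP) in Tris acetate pH 7.5 buffer; luminescence output.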
ELG1 genotox – induces genotoxicity in HEK293T cells with luciferase-tagged ELG1. hit rate 1.3% among 330,000. Potency, µM (series often up to 46 µM), for the others: top-dose activity change, positive = activation, most hits filed as activators. AID 504466. HEK293T ELG1-luciferase reporter, luminescence, 16 h; further: % of control where 0% means no effect; nearly all actives have a fitted effect of over 60% in size
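After overnight (16 hr) compound treatment at 37 °C, ELG1-luciferase HEK293T cells were lysed with ONE-Glo; luminescence quantified 30 min later at room temperature.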
Luc counter – blocks Kinase-Glo luciferase, a counter-screen artifact; Q27757; Kinase-Glo luciferase, ATP luminescence, 8 min; Potency, µM (doses to about 38.3 µM), for the others: at the highest dose activity change, negative = inhibition, most hits filed as inhibitors; hit rate 0.28% among 200,000; further: on the % scale 0 is the no-effect control and ±100 the full control effect; nearly all actives have a fitted effect of over 60% in size
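Compounds were added to a substrate mix at pH 7.2 (50 mM imidazole, 10 uM ATP, within the enzyme's linear range), followed by Kinase-Glo detection reagent; luminescence was measured after 8 minutes at ambient temperature.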
NPC1 prom act – activates the NPC1 promoter. Huh7 NPC1 promoter luciferase reporter, 24 h. hit rate 2.4% among 320,000. AID 485313. Potency, µM (series often up to 9.22 µM), inactives show top-dose activation, actives largely listed as activators; further: % of control where 0% means no effect; nearly all actives have a fitted effect of over 60% in size
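Stably transfected Huh7 (NPC1 promoter→luciferase), 1500 cells/well in Opti-MEM + 10% FBS, 2 h settle, then compound 24 h at 37 °C. Luminescence after 10 min with Amplite reagent.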
SMN2 splice enh – SMN2 splice variant enhancement; Potency, µM (top dose mostly 46.1 µM), without a hit: at the top dose activity change, positive = activation, most hits filed as activators; HEK293 SMN2-luciferase splicing reporter, luminescence, 30-36 h; hit rate 2.8% among 210,000; AID 1458; further: % of control where 0% means no effect; nearly all actives have a fitted effect of over 55% in size
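qHTS luciferase splicing reporter: luminescence rises when SMN2 exon 7 is included in transfected HEK293 cells. Compound exposure lasted 30-36 h at 37C, with 4.5 mM final sodium butyrate as control, followed by a ONE-Glo read.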
Numbers without * were called inactive; u = inconclusive; x = not tested or not shown. The call rests on the fitted dose curve; in most records, active means well fitted curve in the direction sought with a large enough effect; inconclusive means small, poorly fitted or top-dose-only effect, or another doubt; inactive means no such curve, though single readings can be large; an effect the other way counts as inactive or inconclusive. Potency means the concentration at half of the fitted maximal effect.

SMILES	Rab9 promoter act	FLuc modulator	ELG1 genotox	Luc counter	NPC1 prom act	SMN2 splice enh
CSc1ccc(Cl)c(C(=O)Nc2cc(S(=O)(=O)N3CCOCC3)ccc2N2CCOCC2)c1	x	x	-3%	x	x	x
O/N=C/c1ccc(OCc2ccccc2)c(Br)c1	3.2µM*	7.6µM*	15µM*	0%	19%	16µM*
COc1ccc(C(=O)Nc2ccc3[nH]ncc3c2)cc1	2.8µM*	1.9µM*	8.2µM*	x	0.89µM*	x
Cc1ccc(C(=O)Nc2cccc(C(=O)N3CCN(C)CC3)c2)cc1	4.5µM*	9.5µM*	u	-15%	3.2µM*	11µM*
CCC(=O)NC(=S)Nc1ccc(-c2nc3ccc(C)cc3s2)cc1	0.45µM*	17µM*	u	x	0.79µM*	x
COc1ccc(/C=C/C(=O)Nc2ccc(-c3nnc4n3CCCCC4)cc2)c(OC)c1	1%	27µM*	-7%	-1%	4%	-12%
CC(C)Oc1ccc(CNS(=O)(=O)c2cnc(N)nc2)cc1	x	-4%	x	x	x	x
Cc1nn2c(-c3ccccc3)nnc2c2ccccc12	u	19µM*	u	-7%	u	5.6µM*
CCOc1ccc(C(=O)Nc2ccc(-c3cc4ccccc4oc3=O)cc2)cc1Br	x	-4%	x	x	x	1%
N=c1oc2ccc(Cl)cc2cc1C(=O)Nc1ccc(F)cc1	3.5µM*	u	u	x	3.5µM*	x
Cc1cc(C)cc(NC(=O)C2CC(=O)N(c3ccccc3)C2)c1 (stereo not given)	x	3%	x	x	x	2%
O=C(COc1ccc(F)cc1)c1c(O)cc(O)cc1O	u	8.5µM*	u	x	u	x
CCCn1nnc(NC(=O)c2ccc(-c3cccc(Cl)c3)o2)n1	u	17µM*	11%	-4%	29%	7%
O=C(CCNC(=O)c1ccccc1Cl)NCCCSc1ccccc1	-3%	-2%	0%	x	1%	x
CC(=O)Nc1cccc(-c2csc(Nc3ccc(Cl)cn3)n2)c1	3.2µM*	2.4µM*	u	3%	2µM*	11µM*
CC(=O)Nc1cccc(C)c1	0%	1%	0%	x	-1%	-4%
c1cncc(Nc2nc(-c3cccnc3)cs2)c1	22%	u	2%	0%	26%	-9%
O=C(NC1CCCC1)c1ccc2c(=O)n(Cc3ccccc3)c(SCc3ccc([N+](=O)[O-])cc3)nc2c1	x	-1%	x	x	x	x
Cc1c([N+](=O)[O-])cc(S(=O)(=O)Nc2ccc(-c3ccc(N4CCCC4)nn3)cc2)cc1[N+](=O)[O-]	9%	19µM*	3%	x	-2%	x
CCc1ccc(-c2ccc(C(=O)Oc3ccc(Br)cc3)cc2)nc1	x	-1%	x	x	x	5%
CCCCn1cnc2c(oc3nc4c(cc32)CCCC4)c1=O	0.56µM*	6µM*	u	x	0.63µM*	x
COc1ccc(-c2[nH]nc3nc(-c4cc(OC)c(OC)c(OC)c4)cc(C(=O)O)c23)cc1	x	2.7µM*	x	x	x	x
Cc1ccsc1/C=C1\Oc2cc(OCC(=O)c3ccccc3)ccc2C1=O	1%	2.7µM*	7%	-8%	10%	-7%
CCC(C(=O)NCc1ccccc1)n1nc(C)c2sc3ccccc3c2c1=O (stereo not given)	x	2%	x	x	x	x
Cn1cccc1-c1cc(C(=O)N/N=C/c2ccc(Cl)cc2)[nH]n1	-3%	u	-2%	x	3%	x
SMILES	Rab9 promoter act	FLuc modulator	ELG1 genotox	Luc counter	NPC1 prom act	SMN2 splice enh
CN(C)S(=O)(=O)c1ccc(-c2csc(N/N=C/c3ccco3)n2)cc1	-34%	-57%	-17%	x	-31%	x
COc1ccc(/C=C/C(=O)Nc2cc(=O)n(C)c(=O)n2C)cc1	-1%	9.5µM*	13%	-7%	1%	7%
Cc1ccc(/C=C2\Oc3cc(OC(=O)N4CCOCC4)ccc3C2=O)cc1	14%	2.1µM*	-2%	-2%	8%	-17%
Cc1cccc(-c2cc3nc4c(c(NCc5ccco5)n3n2)CCCC4)c1	3.2µM*	11µM*	8%	-3%	u	24%
COc1ccc(N2C(=O)c3ccccc3C2=O)cc1	0%	u	5%	-5%	0%	11%
Cc1c(C(=O)/C=C/c2cccs2)oc2ccc(F)cc12	4µM*	0.67µM*	u	-3%	4µM*	-14%
O=C1c2ccccc2CCCC12N=NCC2c1cccc2ccccc12 (stereo not given)	1%	-1%	-6%	-2%	-5%	-29%
COc1ccc(/C=C2\CC/C(=C\c3ccc(OC)cc3OC)C2=O)c(OC)c1	21%	u	u	12%	14%	-27%
NC(=S)c1ccc[n+]([C@@H]2O[C@@H](COP(=O)([O-])OP(=O)(O)OC[C@H]3O[C@@H](n4cnc5c(N)ncnc54)[C@H](OP(=O)(O)O)[C@H]3O)C(O)C2O)c1 (stereo not given in full)	x	x	x	-25%	x	u
COCC(=O)Nc1cc(C(=O)NCCc2ccccc2)ccc1Cl	2µM*	u	u	1%	1.8µM*	0.63µM*
COc1cc(-c2nc3nc[nH]n3c2Nc2ccc(C(C)C)cc2)ccc1O	x	u	x	x	x	-3%
COc1cc(C2c3c(oc4ccccc4c3=O)C(=O)N2Cc2ccc(C)cc2)ccc1O (stereo not given)	x	-4%	x	x	x	x
O=C(CNC(=O)c1ccc(Cl)cc1Cl)OCCOc1ccccc1	13%	17µM*	7%	x	15%	x
N#C/C(=C/c1ccc(O)cc1)c1nc(-c2ccc(-c3ccccc3)cc2)cs1	x	-17%	x	x	x	-3%
CCCc1cc(C(=O)Nc2ccc(CC)cc2)no1	1.6µM*	4.8µM*	u	x	3.2µM*	x
CC(NC(=O)c1sc2ccccc2c1Cl)C1CCCO1 (stereo not given)	u	9.5µM*	u	-1%	u	11µM*
Cc1ccc(-c2nc(C(Cl)Cl)c3ccccc3n2)cc1	-41%	13µM*	18%	x	-37%	x
Cc1ccc2oc(Nc3nc(-c4ccccc4)cc(=O)[nH]3)nc2c1	u	u	21µM*	-3%	20%	-15%
Cc1ccccc1-c1nnc(SCC#N)o1	0%	-13%	0%	-4%	0%	x
CCOc1ccc(NC(=O)Nc2cc3c(cc2N2CCCCC2)n(C)c(=O)n3C)cc1	x	-6%	x	x	x	-2%
COC(=O)c1ccc(/C=N/Nc2nc3ccccc3[nH]2)cc1	3.2µM*	8.5µM*	21µM*	-11%	3.2µM*	u
CCCCC(=O)OCC(=O)Nc1ccc(OC(F)F)cc1	8%	u	1%	-3%	0%	-16%
COc1cccc(CNc2ncc(Br)cc2Br)c1O	u	27µM*	14%	-1%	u	18%
O=C(COc1ccccc1F)Nc1c(C(=O)Nc2cccc(F)c2)oc2ccccc12	x	6%	x	x	x	6%
